# Shown is part of a subset that was picked to be rich in hits.
# KDM5B inh = KDM5B demethylase inhibition; actives 2.6% (n = 220,000); Potency, µM (top dose mostly 57.7 µM), actives largely listed as inhibitors; KDM5B demethylase, FDH-coupled NADH fluorescence (FDH is formaldehyde dehydrogenase); active means well fitted inhibition curve with a large enough effect; further: 0% is about no effect; nearly all actives have a fitted effect of over 70% in size
# Target sequence (Q9UGL1 whole entry, looked up): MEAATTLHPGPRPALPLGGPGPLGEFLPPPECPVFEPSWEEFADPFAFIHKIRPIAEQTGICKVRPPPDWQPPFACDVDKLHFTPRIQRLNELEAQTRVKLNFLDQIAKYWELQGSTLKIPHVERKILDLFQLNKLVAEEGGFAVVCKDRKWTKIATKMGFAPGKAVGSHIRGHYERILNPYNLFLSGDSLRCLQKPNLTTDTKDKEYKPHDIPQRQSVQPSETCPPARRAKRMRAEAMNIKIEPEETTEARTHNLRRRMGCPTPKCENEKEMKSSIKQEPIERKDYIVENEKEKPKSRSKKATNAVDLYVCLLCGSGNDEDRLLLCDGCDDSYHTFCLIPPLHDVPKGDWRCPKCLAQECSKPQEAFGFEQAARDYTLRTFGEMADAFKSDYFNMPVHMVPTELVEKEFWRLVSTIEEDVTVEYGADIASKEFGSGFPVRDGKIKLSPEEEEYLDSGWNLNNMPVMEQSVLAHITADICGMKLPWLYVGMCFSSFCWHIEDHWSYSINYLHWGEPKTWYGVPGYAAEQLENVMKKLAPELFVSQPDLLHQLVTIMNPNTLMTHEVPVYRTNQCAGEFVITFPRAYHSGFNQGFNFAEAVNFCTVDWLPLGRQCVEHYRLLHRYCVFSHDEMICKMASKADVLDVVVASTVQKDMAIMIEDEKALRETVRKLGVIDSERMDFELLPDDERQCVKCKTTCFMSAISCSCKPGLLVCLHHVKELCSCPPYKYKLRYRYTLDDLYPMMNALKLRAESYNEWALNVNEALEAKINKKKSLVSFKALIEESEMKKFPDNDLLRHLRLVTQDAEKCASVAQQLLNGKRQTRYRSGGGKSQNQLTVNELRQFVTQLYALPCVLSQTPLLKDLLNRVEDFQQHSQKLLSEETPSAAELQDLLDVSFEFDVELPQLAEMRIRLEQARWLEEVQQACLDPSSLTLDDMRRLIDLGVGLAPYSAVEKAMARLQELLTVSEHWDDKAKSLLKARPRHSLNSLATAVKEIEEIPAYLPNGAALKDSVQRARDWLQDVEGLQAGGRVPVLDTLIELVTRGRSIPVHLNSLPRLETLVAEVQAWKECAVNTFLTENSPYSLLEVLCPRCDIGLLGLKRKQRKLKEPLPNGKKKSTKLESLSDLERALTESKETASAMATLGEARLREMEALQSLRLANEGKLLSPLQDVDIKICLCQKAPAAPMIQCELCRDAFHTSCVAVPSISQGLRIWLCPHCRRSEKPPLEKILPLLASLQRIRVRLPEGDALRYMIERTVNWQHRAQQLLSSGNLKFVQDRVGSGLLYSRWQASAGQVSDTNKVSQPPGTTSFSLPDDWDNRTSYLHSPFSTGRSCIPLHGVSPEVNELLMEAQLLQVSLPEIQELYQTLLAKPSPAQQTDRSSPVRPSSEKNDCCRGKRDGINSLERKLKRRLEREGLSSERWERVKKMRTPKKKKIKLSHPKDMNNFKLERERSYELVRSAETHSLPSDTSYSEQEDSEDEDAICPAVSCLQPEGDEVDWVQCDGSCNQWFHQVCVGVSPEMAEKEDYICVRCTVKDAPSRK
#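 Coupled FDH/NAD⁺ fluorescence readout. KDM5BΔAP 200 nM final; compound titration, 10 min RT preincubation; substrate mix 12.5 µM H3K4me3, 25 µM 2-OG, 50 µM Fe(II), 100 µM ascorbate, 0.25 mM NAD⁺, 0.25 U/mL FDH; ΔRFU over 30 min.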
# * = called active by the depositor; i = inactive. Potency means the concentration at half of the fitted maximal effect.
SMILES,KDM5B inh
CN1CCN(C(=O)Cc2c[nH]c3ncc(-c4cccc(F)c4)cc23)CC1,28µM*
CS(=O)(=O)N1C[C@H]2CCN(Cc3ccc[nH]3)C[C@H]21,14µM*
O=C1Nc2ccccc2CC12CCN(Cc1ccccn1)C2 (stereo unspecified),32µM*
CCCS(=O)(=O)Nc1ccc(=O)n2c1[C@@H]1C[C@@H](CN(S(=O)(=O)c3ccccc3)C1)C2,i
Cc1noc(-c2ccc(N3CC4CC(C3)c3cccc(=O)n3C4)nc2)n1 (stereo unspecified),22µM*
CC[C@H]1CN2CC[C@H]1C[C@@H]2CNC(=O)Nc1ccc(Br)cc1,i
CC(C)CC(=O)N1CCC2(CC1)c1nccn1-c1ccccc1CN2C,i
O=C(Nc1ccc2n(c1=O)C[C@H]1C[C@@H]2CN(c2ncccn2)C1)c1ccccc1,i
COc1ncc(-c2cnc3[nH]cc(CC(=O)N4CCN(C)CC4)c3c2)cn1,i
COc1ccccc1CNCCc1c[nH]c2ccccc12,i
Cc1noc(C)c1-c1cnc2[nH]cc(CC(=O)N3CCN(C)CC3)c2c1,28µM*
CC(C)N1CC2CCC(C1)N2Cc1cccs1,i
COc1ccc(CCN(C)Cc2cc(C(C)(C)C)c(O)c(C(C)(C)C)c2)cc1OC,i
CN1Cc2ccccc2NC(=O)C12CCNC2 (stereo unspecified),i
O=C(CN1CCN(C(=O)Cc2c[nH]c3ccccc23)CC1)NC1CC1,i
CCc1noc(C(C)N2CCN(C(=O)Cc3ccc(C)cc3)CC2)n1 (stereo unspecified),i
CN(CCc1ccccn1)C[C@H]1CN2CC[C@H]1C[C@@H]2CNC(=O)c1ccc2c(c1)OCO2,i
COc1cc2c(cc1OCc1ccccc1)NC(=O)C21CCN(Cc2ccccn2)CC1,i
CC(C)CN1Cc2ccccc2-n2ccnc2C12CCN(C(=O)c1ccc(F)cc1)CC2,i
Cn1cc(CN2CCOC[C@H](O)C2)c2ccccc21,i
N#Cc1ccc(CN2CCC3(CC2)C(=O)Nc2ccccc23)cc1,i
C=C[C@H]1CN2CC[C@H]1C[C@@H]2CNC(=O)Nc1ccc(Br)cc1,i
COc1ccccc1-c1cc([C@H]2CN3CC[C@H]2C[C@@H]3COC(=O)Nc2ccc(C(C)C)cc2)nc(C)n1,i
O=C(O)C1=NOC2CN(CC3CCCCC3)CC12 (stereo unspecified),i
COc1cc2c(cc1OCc1ccncc1)NC(=O)C21CCN(C(=O)c2cccnc2)CC1,i
SMILES,KDM5B inh
COc1ccc(-c2cc([C@H]3CN4CC[C@H]3C[C@@H]4CNC(=O)Nc3ccccc3)n(C)n2)cc1OC,i
O=C(CCc1nc2ccccc2s1)N1[C@H]2CC[C@@H]1c1cnc(-c3ccc(F)cc3)nc1C2,i
CC[C@H]1CN2CC[C@H]1C[C@@H]2CNC(=O)c1ccc(C(F)(F)F)cc1,i
CN1CCN(C(=O)Cc2ccc(Cl)cc2Cl)CC1,i
Cc1ccc2c(c1)C(SCC(=O)Nc1ccccc1C(=O)O)c1ccccc1O2 (stereo unspecified),i
CC(C)(C)c1cc2c(c(C(C)(C)C)c1)Oc1cc(C#N)c(C#N)cc1O2,i
COCCN1CCC(N2CCN(C(=O)Cc3ccc(F)cc3)CC2)C1=O (stereo unspecified),i
CCc1cnc(N2CCC3(CC2)C(=O)Nc2cc(OC4CCCC4)c(OC)cc23)nc1,35µM*
Cc1cnc(CCN)n1CC1CC1,7.9µM*
COc1ccc(OC)c(S(=O)(=O)N2[C@H]3CC[C@@H]2c2cnc(-c4ccccc4)nc2C3)c1,i
COc1ccc(-c2cc([C@H]3CN4CC[C@H]3C[C@@H]4COC(=O)Nc3ccc(C(C)C)cc3)n(C)n2)cc1OC,i
O=S(=O)(NC[C@H]1C[C@@H]2CCN1C[C@@H]2CN1CCc2ccccc2C1)c1ccc(Cl)cc1,i
O=C(NCc1ccc(F)cc1)[C@H]1CN2CC[C@H]1C[C@@H]2Cn1cc(C2(O)CCCC2)nn1,i
COC(=O)c1ccc(NC(=O)COC(=O)c2cn(C)c3ccccc23)cc1,i
O=C(O)CCC(=O)N1C[C@@H]2C[C@H](C1)c1ccc(-c3ccc(Cl)cc3)c(=O)n1C2,35µM*
CCN1Cc2ccccc2NC(=O)C12CCNC2 (stereo unspecified),56µM*
O=C(NC1CC1)[C@H]1CN2CCC1C[C@@H]2Cn1cc(CSc2ccccc2)nn1 (stereo partly specified),i
Cc1nc(-c2ccc(N(C)C)cc2)cc([C@H]2CN3CC[C@H]2C[C@@H]3CNC(=O)c2ccco2)n1,25µM*
COc1ccc(-c2cc([C@H]3CN4CC[C@H]3C[C@@H]4CNS(=O)(=O)c3ccc(C)cc3)n(C)n2)cc1OC,i
OCC1CN(C2CCC2)CC12CCNCC2 (stereo unspecified),i
Cc1nc(-c2ccccc2Br)cc([C@H]2CN3CC[C@H]2C[C@@H]3CNC(=O)Nc2ccc(Cl)cc2)n1,i
COc1ccc(S(=O)(=O)NC[C@H]2C[C@@H]3CCN2C[C@@H]3CN(C)Cc2ccccc2)cc1,i
CNC(=O)NC(=O)COC(=O)c1cn(C)c2ccccc12,i
COc1ccc(NC(=O)OC[C@H]2C[C@@H]3CCN2C[C@@H]3c2cc(-c3ccc(N(C)C)cc3)nc(C)n2)cc1,i
COc1cc(CNC2CN3CCC2CC3)cc(Cl)c1OCc1ccccc1Cl (stereo unspecified),i
SMILES,KDM5B inh
Cc1cccc(NC(=O)N2[C@H]3CC[C@@H]2c2cnc(-c4ccccc4)nc2C3)c1,i
CN1CCN(C(=O)Cc2ccccc2)CC1,i
O=C1Nc2ccccc2CC12CN(CC1CC1)C2,i
CC(NC(C)c1ccc(Cl)cc1)C(=O)c1c[nH]c2ccccc12 (stereo unspecified),i
Cc1ccc(CNCCc2c[nH]c3ccccc23)cc1,i
COc1cc2c(cc1Oc1ccccc1)NC(=O)C21CCN(Cc2cccnc2)CC1,i
CCNC(=O)NC(=O)C(C)N1CCN(C(=O)Cc2c[nH]c3ccccc23)CC1 (stereo unspecified),i
COc1cc2c(cc1OCc1ccncc1)NC(=O)C21CCN(CC2CC2)CC1,i
O=C(Cc1cccc(F)c1)N1CCN(C2CCN(Cc3cccnc3)C2=O)CC1 (stereo unspecified),i
COc1ccc(-c2cc([C@H]3CN4CC[C@H]3C[C@@H]4CNC(=O)Nc3ccccc3)n(C)n2)cc1,i
O=C(NC[C@H]1C[C@@H]2CCN1C[C@@H]2CN1C[C@@H]2C[C@H](C1)c1cccc(=O)n1C2)c1ccccc1,i
Cc1nc(-c2ccc(F)cc2)cc([C@H]2CN3CC[C@H]2C[C@@H]3CNC(=O)c2ccco2)n1,i
Cc1cccn2c(CC(=O)N3CCN(C)[C@@H]4CS(=O)(=O)C[C@@H]43)cnc12,28µM*
CN(C)Cc1ccccc1-c1ccc2n(c1=O)C[C@H]1C[C@@H]2CN(C(=O)C2CCCCC2)C1,35µM*
Cn1nc(C2CCCCC2)cc1[C@H]1CN2CC[C@H]1C[C@@H]2CNS(=O)(=O)c1ccccc1,i
O=C([C@H]1CN2CC[C@H]1C[C@@H]2Cn1cc(CO)nn1)N1CCCC1,i
CC[C@H]1CN2CC[C@H]1C[C@@H]2CNCc1ccc(C(F)(F)F)cc1,i
Cc1ncsc1CN1CC(CO)C2(CCNCC2)C1 (stereo unspecified),i
COc1ccc(N2CC3CCC(C2)N3CC(F)(F)F)cn1,56µM*
CN(C)Cc1cn(C[C@H]2C[C@@H]3CCN2C[C@@H]3C(=O)NCc2ccc(F)cc2)nn1,i

# Bioassay records (PubChem)
